From PubChem BioAssay (NCI)
The panel holds about 79,000 compounds, 15% with a hit somewhere; the sample as a whole holds those more often. Calls of active or inactive are those of the source. Cut-off read from the data, not from the text of the source: active = growth inhibition above about 70%; inactive = the rest.

Tests used:
[1] = NCI Yeast Anticancer Drug Screen. Data for the rad52 strain (AID 147);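 note: 0% = growth of vehicle-treated control cultures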; settings: S. cerevisiae rad52 mutant growth inhibition, hits give high values
Method in brief: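 Vehicle-treated cultures served as the reference for growth inhibition of compound-exposed yeast bearing a DNA repair mutation.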

[2] = NCI Yeast Anticancer Drug Screen. Data for the wt1 strain (AID 149);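 note: 0% = growth of vehicle-treated wt1 cultures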; settings: S. cerevisiae wt1 strain (SPY 50644) growth inhibition, hits give high values
Method in brief: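 Yeast wt1 strain exposed to compounds; growth inhibition measured relative to vehicle-treated controls.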

[3] = NCI Yeast Anticancer Drug Screen. Data for the rad50EPP+ strain (AID 151);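 note: 0% = growth of vehicle-treated control cultures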; settings: S. cerevisiae rad50 mutant strain, hits give high values
Method in brief: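 In this screen, rad50EPP+ yeast were exposed to compounds. Growth inhibition was scored against vehicle-treated controls.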

[4] = NCI Yeast Anticancer Drug Screen. Data for the mgt1 strain (AID 153); settings: S. cerevisiae mgt1 mutant growth inhibition, hits give high values
Method in brief: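 mgt1 strain exposed; growth vs vehicle control recorded as inhibition.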

[5] = NCI Yeast Anticancer Drug Screen. Data for the rad50 strain (AID 155);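 note: 0% = growth of vehicle-only cultures of the same strain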; settings: S. cerevisiae rad50 strain growth inhibition, hits give high values
Method in brief: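 Yeast carrying a defined DNA repair defect were exposed to test compounds, and growth was compared with vehicle-treated controls to give percent inhibition.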

[6] = NCI Yeast Anticancer Drug Screen. Data for the mec2-1 strain (AID 157); settings: S. cerevisiae mec2-1 strain, hits give high values
Method in brief: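 Vehicle-treated cultures served as reference for growth inhibition of compound-exposed mec2-1 yeast.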

[7] = NCI Yeast Anticancer Drug Screen. Data for the rad14 strain (AID 159);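 note: 0% = growth of vehicle-treated control cultures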; settings: S. cerevisiae rad14 strain growth inhibition, hits give high values
Method in brief: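 Yeast cells carrying a defined DNA-repair defect were exposed to compounds, and growth inhibition was calculated relative to vehicle-treated control cultures.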

[8] = NCI Yeast Anticancer Drug Screen. Data for the sgs1 mgt1 strain (AID 161);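 note: 0% = growth of cultures given vehicle only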; settings: S. cerevisiae sgs1 mgt1 strain, hits give high values
Method in brief: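 Inhibition of yeast growth, normalised to vehicle-treated controls, is reported for a strain bearing genetic alterations in DNA damage repair.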

[9] = NCI Yeast Anticancer Drug Screen. Data for the CLN2oe strain (AID 163);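 note: 0% = growth of vehicle-only control cultures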; settings: S. cerevisiae CLN2oe strain, hits give high values
Method in brief: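 Inhibition relative to vehicle-treated yeast is reported. Cells: strain with genetic alteration in cell-cycle control, grown with compound.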

[10] = NCI Yeast Anticancer Drug Screen. Data for the cln2 rad14 strain (AID 165);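 note: 0% = growth equal to vehicle treated cultures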; settings: S. cerevisiae cln2 rad14 strain, hits give high values
Method in brief: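 Each compound was tested on cln2 rad14 yeast. Inhibition of growth was calculated against vehicle-exposed controls.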

[11] = NCI Yeast Anticancer Drug Screen. Data for the bub3 strain (AID 167); settings: S. cerevisiae bub3 mutant strain, hits give high values
Method in brief: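 Compounds were applied to a genetically altered yeast strain carrying a cell-cycle control defect. Growth inhibition was scored against vehicle-treated controls.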

[12] = NCI Yeast Anticancer Drug Screen. Data for the wt2 strain (AID 169);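 note: 0% = growth of vehicle-treated yeast cultures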; settings: S. cerevisiae wt2 strain growth inhibition, hits give high values
Method in brief: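 Inhibition of yeast growth was determined after compound treatment, normalised to controls receiving only vehicle.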

[13] = NCI Yeast Anticancer Drug Screen. Data for the mlh1 strain (AID 171);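 note: 0% = growth of vehicle-treated control cultures of the same strain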; settings: S. cerevisiae mlh1 strain growth inhibition, hits give high values
Method in brief: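 Vehicle-normalised growth inhibition of a repair- or checkpoint-altered yeast strain following compound treatment.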

[14] = NCI Yeast Anticancer Drug Screen. Data for the sgs1 strain (AID 173);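 note: 0% = growth of vehicle-only control cultures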; settings: S. cerevisiae sgs1 mutant, hits give high values
Method in brief: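 Screen format: yeast with repair or checkpoint alterations, compound exposure, growth read relative to vehicle.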

[15] = NCI Yeast Anticancer Drug Screen. Data for the mlh1 rad18 strain (AID 175); settings: S. cerevisiae mlh1 rad18 strain growth inhibition, hits give high values
Method in brief: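 Vehicle-treated cultures served as the reference for growth inhibition in a yeast strain carrying DNA damage repair alterations exposed to each compound.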

[16] = NCI Yeast Anticancer Drug Screen. Data for the rad18 strain (AID 177); settings: S. cerevisiae rad18 mutant growth inhibition, hits give high values
Method in brief: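 Test articles were incubated with altered yeast defective in DNA damage repair. Results are given as inhibition of growth versus vehicle.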

[17] = at 5.0 µM (retest, dose inferred, filed as 0.5)
[18] = at 50.0 µM (retest, dose inferred, filed as 5.0)

Measured: growth inhibition

CC(=O)OC1CC2C(C)(C)C(=O)C=C[C@]2(C)C2CCC3(C)C(=CCC3[C@H](CO)C[C@H](O)C(=O)C(C)(C)O)[C@]12C (stereo partly drawn)
inactive: [1]; at 1.2 µM -7% | [1]; at 3.7 µM -4% | [1]; at 11.0 µM -3% | [1]; at 33.0 µM 11% | [2]; at 1.2 µM -26% | [2]; at 3.7 µM -17% | [2]; at 11.0 µM -31% | [2]; at 33.0 µM -21% | [3]; at 1.2 µM -34% | [3]; at 3.7 µM -35% | [3]; at 11.0 µM -39% | [3]; at 33.0 µM -39% | [3]; at 100.0 µM -31% | [4]; at 1.2 µM -26% | [4]; at 3.7 µM -34% | [4]; at 11.0 µM 53% | [5]; at 1.2 µM -5% | [5]; at 3.7 µM -18% | [5]; [17] -14% | [5]; at 11.0 µM -16% | [5]; at 33.0 µM 6% | [5]; [18] 23% | [5]; at 50.0 µM 44.9% | [5]; at 100.0 µM 62% | [6]; at 1.2 µM -56% | [6]; at 3.7 µM -56% | [6]; [17] -10% | [6]; at 11.0 µM -77% | [6]; at 33.0 µM -40% | [6]; [18] 12% | [6]; at 50.0 µM 42.8% | [6]; at 100.0 µM 53% | [7]; at 1.2 µM -42% | [7]; at 3.7 µM -46% | [7]; at 11.0 µM -29% | [7]; at 33.0 µM -5% | [8]; [17] 35% | [9]; at 1.2 µM -41% | [9]; at 3.7 µM -14% | [9]; at 11.0 µM -7% | [9]; at 33.0 µM 0% | [10]; [17] 32% | [10]; [18] 43% | [10]; at 50.0 µM 26.6% | [11]; at 1.2 µM -24% | [11]; at 3.7 µM -35% | [11]; [17] 13% | [11]; at 11.0 µM -41% | [11]; at 33.0 µM -29% | [11]; [18] 50% | [11]; at 50.0 µM 38.1% | [12]; at 1.2 µM -32% | [12]; at 3.7 µM -18% | [12]; at 11.0 µM 50% | [13]; at 1.2 µM -35% | [13]; at 3.7 µM -23% | [13]; at 11.0 µM 39% | [14]; at 1.2 µM -34% | [14]; at 3.7 µM -5% | [14]; at 11.0 µM 60% | [15]; [17] -6% | [15]; [18] 39% | [15]; at 50.0 µM 26.1% | [16]; at 1.2 µM -21% | [16]; at 3.7 µM -21% | [16]; at 11.0 µM -17% | [16]; at 33.0 µM 3%
active: [1]; at 100.0 µM 81% | [2]; at 100.0 µM 75% | [4]; at 33.0 µM 90% | [4]; at 100.0 µM 94% | [7]; at 100.0 µM 77% | [8]; [18] 93% | [8]; at 50.0 µM 88.8% | [9]; at 100.0 µM 82% | [11]; at 100.0 µM 78% | [12]; at 33.0 µM 86% | [12]; at 100.0 µM 95% | [13]; at 33.0 µM 86% | [13]; at 100.0 µM 92% | [14]; at 33.0 µM 87% | [14]; at 100.0 µM 93% | [16]; at 100.0 µM 74%
